# According to PubChem BioAssay (Tox21):
# Where “and” joins values, the source holds several entries; their conditions need not be identical. Equal values may be shown once. Inconclusive results are not listed. Entries that show only a call come without a potency. The source holds several records for some structures; these can differ, active in one and inactive in another. Calls of active or inactive are those of the source. Calls come from the whole dose curve; as a rule, active = well fitted activation curve with a large enough effect in the repeat runs; inconclusive = weak or mixed curves; inactive = flat fitted curve, though single readings scatter.
# Assay: A CellTox Green Cytotoxicity Assay to monitor cytotoxicity in HepG2 cells - 32 hour (AID 1224883); note: nearly all actives have a fitted effect of over 50% in size
# Details: CellTox Green fluorescence; series mostly up to 76.8 µM
# How it was run: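 Cytotoxicity was tracked as dead-cell DNA fluorescence in HepG2 cells treated with test compounds at 37 C; each time-point value comes from one kinetic series spanning 0, 8, 16, 24, 32 and 40 h.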
# Potency is the fitted concentration of half-maximal effect.
row,Structure (SMILES),Potency
1,CC1=C(/C=C/C(C)=C/C=C/C(C)=C/CO)C(C)(C)CCC1,inactive
2,COC(=O)c1ccccc1O,inactive
3,Oc1ccc2ccccc2c1N=Nc1ccccc1,inactive
4,C[C@@H](O)[C@H]1C(=O)N2C(C(=O)O)=C(S[C@@H]3CN[C@H](C(=O)N(C)C)C3)[C@H](C)[C@H]12,inactive
5,C=C1CC[C@H](O)CC1=C/C=C1\CCC[C@]2(C)[C@@H]([C@H](C)/C=C/[C@H](C)C(C)C)CC[C@@H]12,inactive
6,CCc1ccc(O)cc1,inactive
7,COC(=O)c1ccc(C(=O)OC)cc1,19.8 µM (active) and inactive
8,OCC#CCO,inactive
9,CN(C)c1cccc(O)c1,inactive
10,COCC(=O)O,inactive
11,CC1=CC[C@H]2C[C@@H]1C2(C)C,inactive
12,CC(C)(C)C1CCC(O)CC1 (centres undefined),inactive
13,O=S(=O)(O)c1cc(S(=O)(=O)O)c2c(N=Nc3ccccc3)c(O)ccc2c1,inactive
14,CC#C[C@]1(O)CC[C@H]2[C@@H]3CCC4=CC(=O)CCC4=C3[C@@H](c3ccc(N(C)C)cc3)C[C@@]21C,inactive
15,S=c1nc[nH]c2nc[nH]c12,inactive
16,O=C(Cl)c1c(Cl)c(Cl)c(C(=O)Cl)c(Cl)c1Cl,inactive
17,Nc1nc2ncc(CNc3ccc(C(=O)N[C@@H](CCC(=O)O)C(=O)O)cc3)nc2c(=O)[nH]1,inactive
18,CC1Cc2ccccc2N1NC(=O)c1ccc(Cl)c(S(N)(=O)=O)c1 (centres undefined),inactive
19,C=C(C)C(=O)OCC(CC)(COC(=O)C(=C)C)COC(=O)C(=C)C,inactive and 42.9 µM (active)
